Read-out in experiment [1]: C-C motif chemokine 2 (Homo sapiens) (UniProt P13500)
The experiment can be described thus: BSK_KF3CT_MCP1: BioMAP Diversity Plus: KF3CT Assay for Monocyte Chemoattractant Protein 1 (MCP1/CCL2) Biomarker Activity (AID 2283073). To be noted: primary human keratinocytes with fibroblasts; actives raise or lower the signal. The method, boiled down: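 Human keratinocyte–foreskin fibroblast co-culture; MCP-1 measured by ELISA 24 h after dosing. Bidirectional fit vs DMSO; cytotoxicity tracked by SRB total protein in parallel cultures.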

Read-out in experiment [2]: Matrix Metallopeptidase 9 (MMP9), MMP9 (gene 4318)
Briefly: BSK_KF3CT_MMP9: BioMAP Diversity Plus: KF3CT Assay for Matrix Metallopeptidase 9 (MMP9) Biomarker Activity (AID 2283074).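 On AC50: MMP9 protein level quantified by ELISA in the co-culture.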 Particulars: primary human keratinocytes with fibroblasts; actives raise or lower the signal. The method, boiled down:
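ELISA read-out of MMP-9 at 24 h post-dosing in a co-culture of human skin keratinocytes and foreskin fibroblasts. Gain or loss of signal was fitted in both directions against DMSO.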

Read-out in experiment [3]: urokinase plasminogen activator (uPA), PLAU (gene 5328)
Briefly: BSK_KF3CT_uPA: BioMAP Diversity Plus: KF3CT Assay for urokinase plasminogen activator (uPA) Biomarker Activity (AID 2283075). Particulars: primary human keratinocytes with fibroblasts; actives raise or lower the signal. The procedure, abridged: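 Skin co-culture (keratinocytes + foreskin fibroblasts), human primary; 24 h post-dose; uPA by ELISA; gain/loss fit vs DMSO baseline.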

Read-out in experiment [4]: CD40, CD40 (gene 958)
Briefly: BSK_LPS_CD40: BioMAP Diversity Plus: LPS Assay for CD40 Biomarker Activity (AID 2283076). Particulars: primary human HUVEC with PBMC; actives raise or lower the signal. The method, boiled down:
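HUVEC plus PBMC co-culture stimulated with LPS; CD40 quantified by ELISA 24 h after compound dosing. Fitting was bidirectional relative to DMSO. SRB staining of parallel cultures flagged overt cytotoxicity.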

Read-out in experiment [5]: E-selectin (Homo sapiens) (UniProt P16581)
The experiment can be described thus: BSK_LPS_Eselectin: BioMAP Diversity Plus: LPS Assay for Eselectin Biomarker Activity (AID 2283077). Particulars: primary human HUVEC with PBMC; actives raise or lower the signal. The method, boiled down: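 Human umbilical vein endothelial cells co-cultured with PBMC under LPS stimulation; cell-surface E-selectin measured by ELISA 24 h after dosing. Change in either direction versus DMSO, with SRB total-protein staining in parallel cultures for cytotoxicity.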

Read-out in experiment [6]: Interleukin-8 (IL8), CXCL8 (gene 3576)
Briefly: BSK_LPS_IL8: BioMAP Diversity Plus: LPS Assay for Interleukin-8 (IL8) Biomarker Activity (AID 2283078). To be noted: primary human HUVEC with PBMC; actives raise or lower the signal. The procedure, abridged:
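Human umbilical vein endothelial cells co-cultured with PBMC, LPS-stimulated, exposed to compound for 24 h. IL-8 quantified by ELISA; fitted in both directions against DMSO, with SRB total-protein staining of parallel cultures for cytotoxicity.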

Experiment [7] in a line: BSK_LPS_SRB: Viability Assessment in the BioMAP Diversity Plus: LPS Assay (AID 2283079).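 Further: total protein by sulforhodamine B absorbance as a cytotoxicity measure; measured one day after compound addition.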 Particulars: primary human HUVEC with PBMC. The procedure, abridged:
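Co-culture of human umbilical vein endothelial cells and PBMC, read 24 h after dosing. Total protein by 0.1% SRB staining after 10% TCA fixation, absorbance at 560 nm; bidirectional fit against DMSO.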

Read-out in experiment [8]: Interleukin-1 alpha (IL1a), IL1A (gene 3552)
Briefly: BSK_LPS_IL1a: BioMAP Diversity Plus: LPS Assay for Interleukin-1 alpha (IL1a) Biomarker Activity (AID 2283080). To be noted: primary human HUVEC with PBMC; actives raise or lower the signal. The method, boiled down: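 Human umbilical vein endothelial cells co-cultured with PBMC and stimulated with LPS; IL-1a measured by ELISA 24 h after dosing. Bidirectional fitting against DMSO; cytotoxicity checked by SRB staining in parallel cultures.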

Read-out in experiment [9]: Monocyte Chemoattractant Protein-1 (MCP1), CCL2 (gene 6347)
Briefly: BSK_LPS_MCP1: BioMAP Diversity Plus: LPS Assay for Monocyte Chemoattractant Protein-1 (MCP1) Biomarker Activity (AID 2283081). Particulars: primary human HUVEC with PBMC; actives raise or lower the signal. The method, boiled down:
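Human umbilical vein endothelial cells co-cultured with PBMC, LPS-stimulated; secreted MCP-1 measured by ELISA 24 h after compound addition. Bidirectional curve fitting against DMSO baseline; SRB total-protein staining in parallel cultures for cytotoxicity.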

Experiment [10] can be described thus: BSK_LPS_PGE2: BioMAP Diversity Plus: LPS Assay for Prostaglandin E2 (PGE2) Biomarker Activity (AID 2283082). Particulars: primary human HUVEC with PBMC; actives raise or lower the signal. The method, boiled down: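 Compounds were added to the LPS co-culture of endothelium and PBMC, and PGE2 was measured by ELISA after 24 h. Responses in either direction were fitted with DMSO as baseline.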

Read-out in experiment [11]: Macrophage colony-stimulating factor (MCSF), CSF1 (gene 1435)
Briefly: BSK_LPS_MCSF: BioMAP Diversity Plus: LPS Assay for Macrophage colony-stimulating factor (MCSF) Biomarker Activity (AID 2283083). To be noted: primary human HUVEC with PBMC; actives raise or lower the signal. The method, boiled down:
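HUVEC–PBMC co-culture, M-CSF measured by ELISA 24 h after chemical dosing. Fitted in both directions relative to DMSO as negative control; overt cytotoxicity assessed by SRB total-protein staining in parallel cultures.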

Read-out in experiment [12]: Tissue Factor, F3 (gene 2152)
The experiment can be described thus: BSK_LPS_TissueFactor: BioMAP Diversity Plus: LPS Assay for Tissue Factor Biomarker Activity (AID 2283084). Particulars: primary human HUVEC with PBMC; actives raise or lower the signal. The method, boiled down: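 Human umbilical vein endothelial cells co-cultured with PBMC were dosed with compound. Cell-surface CD142 was measured by ELISA 24 h later. Activity was fitted bidirectionally against DMSO, with SRB total-protein staining in parallel cultures for cytotoxicity.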

Read-out in experiment [13]: Tumor necrosis factor (Homo sapiens) (UniProt P01375)
Briefly: BSK_LPS_TNFa: BioMAP Diversity Plus: LPS Assay for Tumour Necrosis Factor alpha (TNFa) Biomarker Activity (AID 2283085).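 On AC50: TNFa protein level quantified by ELISA in the co-culture.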 To be noted: primary human HUVEC with PBMC; actives raise or lower the signal. The method, boiled down:
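Cells (umbilical vein endothelium plus peripheral blood mononuclear cells) were dosed with chemical, incubated 24 h, then TNFa was quantified by ELISA; values derive from bidirectional fitting with DMSO as baseline.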

Read-out in experiment [14]: Vascular cell adhesion molecule 1 (VCAM1), VCAM1 (gene 7412)
The experiment can be described thus: BSK_LPS_VCAM1: BioMAP Diversity Plus: LPS Assay for Vascular cell adhesion molecule 1 (VCAM1) Biomarker Activity (AID 2283086). To be noted: primary human HUVEC with PBMC; actives raise or lower the signal. The method, boiled down:
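Cells are dosed in an LPS-stimulated endothelial/mononuclear co-culture and, after 24 h, VCAM-1 is quantified by ELISA. Activity in either direction is fitted relative to the DMSO negative control.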

Read-out in a further experiment: CD38, CD38 (gene 952)
Briefly: BSK_SAg_CD38: BioMAP Diversity Plus: SAg Assay for CD38 Biomarker Activity (AID 2283087). Particulars: primary human HUVEC with PBMC; actives raise or lower the signal. The method, boiled down: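 CD38 quantified by ELISA (fluorescence) in a superantigen-activated endothelial cell–PBMC co-culture at 24 h post-dose. Activity fitted in both directions relative to DMSO; parallel SRB and Alamar Blue cytotoxicity read-outs.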

Read-out in experiment [15]: CD40, CD40 (gene 958)
The experiment can be described thus: BSK_SAg_CD40: BioMAP Diversity Plus: SAg Assay for CD40 Biomarker Activity (AID 2283088). Particulars: primary human HUVEC with PBMC; actives raise or lower the signal. The method, boiled down:
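HUVEC plus PBMC co-culture, superantigen-activated, with CD40 read by ELISA 24 h after dosing. Curves fitted in both directions against DMSO. Overt cytotoxicity checked by parallel SRB total-protein staining.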

Read-out in another experiment: CD69, CD69 (gene 969)
The experiment can be described thus: BSK_SAg_CD69: BioMAP Diversity Plus: SAg Assay for CD69 Biomarker Activity (AID 2283089).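 On AC50: cell surface CD69 protein quantified by ELISA with fluorescence detection.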 To be noted: primary human HUVEC with PBMC; actives raise or lower the signal. The procedure, abridged:
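Values derive from bidirectional fitting relative to DMSO vehicle. Cells: umbilical vein endothelium plus peripheral blood mononuclear cells, treated 24 h before fluorescent ELISA for CD69.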

Read-out in experiment [16]: Monocyte Chemoattractant Protein-1 (MCP1), CCL2 (gene 6347)
Briefly: BSK_SAg_MCP1: BioMAP Diversity Plus: SAg Assay for Monocyte Chemoattractant Protein-1 (MCP1) Biomarker Activity (AID 2283090). To be noted: primary human HUVEC with PBMC; actives raise or lower the signal. The procedure, abridged:
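Values derive from bidirectional fitting of ELISA-measured MCP1 against DMSO controls. Readings were taken 24 h after dosing human vascular endothelial cells co-cultured with peripheral blood mononuclear cells under superantigen stimulation.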

Read-out in experiment [17]: E-selectin (Homo sapiens) (UniProt P16581)
The experiment can be described thus: BSK_SAg_Eselectin: BioMAP Diversity Plus: SAg Assay for Eselectin Biomarker Activity (AID 2283091). To be noted: primary human HUVEC with PBMC; actives raise or lower the signal. The method, boiled down:
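Human umbilical vein endothelial cells co-cultured with peripheral blood mononuclear cells, SAg system. E-selectin is measured by ELISA 24 h after dosing and fitted bidirectionally against DMSO. Cytotoxicity is checked by SRB staining of parallel cultures.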

The values that follow come from PubChem BioAssay (EPA / NIEHS).

Molecules are shown by their SMILES. “And” between values parts separate entries of the source, which are not always exact repeats. Equal entries are not always repeated. Where a structure was tested more than once in an assay, its records may differ in their call. The source made the active and inactive calls. How the source made its calls: active means hit-call score of the fitted dose curve at least 0.9, where 1 is the maximum; inactive means score below 0.9.

Chain of Tumor necrosis factor (Homo sapiens) (P01375 whole entry, looked up): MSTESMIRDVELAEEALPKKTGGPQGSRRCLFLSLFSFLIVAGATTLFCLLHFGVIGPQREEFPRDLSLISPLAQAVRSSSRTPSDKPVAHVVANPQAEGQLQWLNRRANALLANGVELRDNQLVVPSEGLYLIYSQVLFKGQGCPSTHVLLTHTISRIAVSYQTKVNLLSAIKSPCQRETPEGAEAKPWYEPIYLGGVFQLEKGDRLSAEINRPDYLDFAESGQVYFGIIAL
Chain of E-selectin (Homo sapiens) (P16581 whole entry, looked up): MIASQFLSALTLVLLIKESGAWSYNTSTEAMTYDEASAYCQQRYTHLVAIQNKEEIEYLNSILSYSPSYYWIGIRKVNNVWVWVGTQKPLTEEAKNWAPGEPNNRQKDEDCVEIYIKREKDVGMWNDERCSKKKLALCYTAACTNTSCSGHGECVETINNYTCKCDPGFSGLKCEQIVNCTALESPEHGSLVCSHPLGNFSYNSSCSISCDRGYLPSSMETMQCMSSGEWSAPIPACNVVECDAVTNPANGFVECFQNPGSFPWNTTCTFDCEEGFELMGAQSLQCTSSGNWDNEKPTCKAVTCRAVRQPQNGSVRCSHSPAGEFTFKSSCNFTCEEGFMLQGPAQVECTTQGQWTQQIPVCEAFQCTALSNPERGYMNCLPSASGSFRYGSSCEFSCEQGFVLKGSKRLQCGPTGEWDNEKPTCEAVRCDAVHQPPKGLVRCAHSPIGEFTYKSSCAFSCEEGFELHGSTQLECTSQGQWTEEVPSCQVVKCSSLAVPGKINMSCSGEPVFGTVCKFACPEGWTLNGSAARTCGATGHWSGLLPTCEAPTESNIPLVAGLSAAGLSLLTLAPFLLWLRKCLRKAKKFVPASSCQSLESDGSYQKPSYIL

Consider `CCn1cc(C(=O)O)c(=O)c2ccc(C)nc21`, for which the outcome was “inactive” in experiment [1]; “inactive” in experiment [2]; “inactive” in experiment [3]; “inactive” with CD40, CD40 (gene 958) [4]; “inactive” in experiment [5]; “inactive” in experiment [6]. For the same compound, the outcome in experiment [7], in experiment [8], in [9], in experiment [10], in experiment [11] and in experiment [12] was inactive. Also, the outcome is “inactive” in experiment [13]; “inactive” in [14]; “inactive” with CD38, CD38 (gene 952); “inactive” in the experiment with CD40, CD40 (gene 958) [15]; “inactive” with CD69, CD69 (gene 969); “inactive” in [16]. Moreover, the result in [17] was inactive.
For the compound `O=C(O)C(F)(F)C(F)(F)C(F)(F)C(F)(F)C(F)(F)C(F)(F)C(F)(F)C(F)F`, the outcome in experiment [1] is “inactive”; in experiment [2], “inactive”; in [3], “inactive”; with CD40, CD40 (gene 958) [4], “inactive”; in [5] it was “inactive”; in experiment [7], “inactive”. Also, the outcome in [8], in [9], in experiment [10], in experiment [11], in experiment [12] and in [13] was inactive. Also, the outcome in [14] is “inactive”; in the experiment with CD40, CD40 (gene 958) [15] it was “inactive”; in the experiment with CD69, CD69 (gene 969), “inactive”; in experiment [16], “inactive”; in experiment [17] it was “inactive”. Also, in experiment [6], the half-maximal activity concentration (AC50) is 8.81 µM (active) and 17.9 µM (active).
With `OCC(F)(OC(F)(F)C(F)(OC(F)(F)C(F)(F)C(F)(F)F)C(F)(F)F)C(F)(F)F` (centres undefined), the AC50 was 5.14 µM (active) in experiment [1]; 5.19 µM (active) and 3.33 µM (active) in [2]; 5.49 µM (active) and 3.33 µM (active) in experiment [3]; 1.1 µM (active) in the experiment with CD40, CD40 (gene 958) [4]; 5.03 µM (active) and 3.77 µM (active) in [5]; 5.01 µM (active) and 4.53 µM (active) in experiment [8]. The AC50 in [10] is 5.49 µM (active) and 5.04 µM (active); in experiment [13], 5.64 µM (active) and 5.47 µM (active); in [14], 5.05 µM (active); in the experiment with CD40, CD40 (gene 958) [15], 2.38 µM (active) and 2.34 µM (active); in the experiment with CD69, CD69 (gene 969), 3.33 µM (active) and 713 nM (active); in [16] it was 2.27 µM (active) and 1.92 µM (active). The concentration at half-maximal activity (AC50) in experiment [17] is 2.96 µM (active) and 3.23 µM (active). Besides, the outcome is “inactive” in experiment [1]; “inactive” with CD40, CD40 (gene 958) [4]; “inactive” in [6]; “inactive” in experiment [7]; “inactive” in experiment [9]; “inactive” in [11]. Further, the outcome in experiment [12] was “inactive”; in experiment [14], “inactive”; with CD38, CD38 (gene 952), “inactive”.
